FBA Mtb inh: Mtb FBA enzyme inhibitors, primary screen, biochemical, fluorescence, strain H37Rv | Fructose-bisphosphate aldolase (Mycobacterium tuberculosis (strain ATCC 25618 / H37Rv)), … | purified M. tuberculosis FBA, fluorescence read-out | AID 588726, 2011 | 2.3% of 360,000 active | inhibition, % at 1 µM; in the data active = inhibition above about 27%;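 also: 0% = vehicle and 100% = reference inhibitor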
Rv3671c protease: Rv3671c serine protease inhibitors, primary screen, biochemical, fluorescence polarization, M. tuberculosis H37Rv | P9WHR9 | inhibition, % at 5.96 µM | 0.048% of 320,000 active | AID 2606, 2010; in the data active = inhibition above about 38%;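 also: extracellular domain of Rv3671c used as enzyme; 0% = enzyme with DMSO and 100% = no enzyme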
GDH-TPI inh: GDH-TPI coupling enzyme inhibitors, primary screen, artefact control for M. tuberculosis FBA inhibitor project, biochemical, absorbance, full deck; GDH-TPI coupled enzyme counterscreen, NADH absorbance; inhibition, % at 4.8 µM; 1.2% of 360,000 active; AID 588335, 2011; in the data active = inhibition above about 30%;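 also: 0% = DMSO wells and 100% = wells lacking the enzyme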
UGM FP inh: M. tuberculosis UGM enzyme inhibitors, primary screen, biochemical, fluorescence polarization, single point | UDP-galactopyranose mutase (Mycobacterium tuberculosis (strain ATCC 25618 / H37Rv)), … | purified UGM, fluorescence polarization probe displacement | inhibition, % at 10 µM | 0.06% of 320,000 active; in the data active = inhibition above about 10%, passing the limit was not always enough
Target sequence (P9WIQ1 whole entry, looked up): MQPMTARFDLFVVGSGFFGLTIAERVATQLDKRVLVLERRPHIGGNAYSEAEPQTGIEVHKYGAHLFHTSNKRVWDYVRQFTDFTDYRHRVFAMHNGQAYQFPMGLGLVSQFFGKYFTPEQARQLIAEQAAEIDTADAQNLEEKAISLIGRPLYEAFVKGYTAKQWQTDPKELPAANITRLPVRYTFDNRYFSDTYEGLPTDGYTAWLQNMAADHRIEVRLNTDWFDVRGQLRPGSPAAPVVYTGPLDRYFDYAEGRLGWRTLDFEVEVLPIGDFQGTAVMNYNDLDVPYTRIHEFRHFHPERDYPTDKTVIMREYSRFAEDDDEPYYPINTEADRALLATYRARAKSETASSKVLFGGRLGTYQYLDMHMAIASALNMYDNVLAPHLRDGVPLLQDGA
Active calls of the source: *; . = not tested or not shown; + = active, no number. An excerpt weighted towards active compounds, which were near 3.5% of everything screened.

SMILES | FBA Mtb inh | Rv3671c protease | GDH-TPI inh | UGM FP inh
CCOc1ccc(/C=C(\C#N)C(=O)Nc2ccccn2)cc1 | 1 | -5 | 38* | 0
CCN(CC)c1ccc(C=Nc2ccc(OC)c(S(=O)(=O)N3CCOCC3)c2)c(O)c1 | -1 | -11 | 32* | 0
CS(=O)(=O)c1ccc2nc(NC(=O)c3ccco3)sc2c1 | -2 | 1 | 46* | -3
Cc1cccc(S(=O)(=O)Nc2ccc(-n3c(C)nc4ccccc4c3=O)cc2)c1 | 0 | 3 | 5 | 1
COc1ccc(NC(=O)COC(=O)CCNC(=O)c2ccco2)cc1Cl | 0 | 1 | 3 | 6
CCc1nnc(NS(=O)(=O)c2ccc(NC(=O)c3ccc(C#N)cc3)cc2)s1 | 2 | 2 | -2 | 2
COc1ccccc1-n1cc(-c2ccccc2)c2c(=S)nc[nH]c21 | 0 | -6 | 18 | 2
COc1ccc(/C=C/C(=O)Nc2nnc(C(C)C)s2)cc1OC | 6 | -6 | 34* | 9
NC(=S)c1cc2ccc(O)cc2oc1=O | + | . | 16 | .
Cc1cc(OCC(=O)NC(Cc2ccc(Cl)cc2)C(=O)O)c2c3c(c(=O)oc2c1)CCC3 (centres undefined) | 72* | -2 | 9 | 1
CCOc1ccccc1CNS(=O)(=O)c1ccc(-c2cnc(C3CC3)o2)cc1 | -1 | -7 | 8 | 1
Cc1ccc(Cn2c(=N)c(C#N)cc3c(=O)n4cccc(C)c4nc32)cc1 | . | -13 | . | 1
CCC(NC(=O)Cc1c(C)c2ccc(OC)c(C)c2oc1=O)C(=O)NC(Cc1ccc(Cl)cc1)C(=O)O (centres undefined) | 143* | -7 | 20 | 2
NS(=O)(=O)c1ccc(CNC(=O)c2ccc(NS(=O)(=O)c3ccc4[nH]c(=O)[nH]c4c3)cc2)cc1 | 0 | -10 | -8 | 2
COc1ccc(/C=N/N=C2/NC(=O)C(CC(=O)O)S2)cc1OCc1ccc(Cl)cc1 (centres undefined) | -4 | 3 | 57* | 2
N#Cc1ccsc1NC(=O)C1CCN(C(=O)c2ccc(Cl)cc2)CC1 | 2 | -5 | -5 | 1
CCOC(=O)C(C)Sc1nc(N2CCOCC2)c2c(c1C#N)CC(C)(C)OC2 (centres undefined) | 2 | -3 | 2 | 0
COc1ccc(-c2csc(NC(=O)CCN3C(=O)C4CC=CCC4C3=O)n2)cc1OC (centres undefined) | -2 | -6 | 8 | 1
C=C(C)c1cccc(C(C)(C)NC(=O)N2CCCCC2CC)c1 (centres undefined) | 180* | 1 | 5 | 0
O=C(N=Nc1c(O)[nH]c2ccccc12)c1cc(-c2cccs2)[nH]n1 | -2 | -36 | 35* | 3
COC(=O)c1cc(CC(=O)c2ccc(O)cc2O)c(C)o1 | 1 | -1 | 36* | 0
Cc1cccc(N/N=C/c2c(O)[nH]c(=S)[nH]c2=O)c1 | 0 | 2 | 5 | 0
CC(C)N1CC(C(=O)Nc2ccc(C#N)cc2)CC1=O (centres undefined) | 1 | 8 | -4 | 5
COc1cccc(-c2nnc(Nc3nc4c(F)cccc4s3)o2)c1 | 134* | 3 | 59* | 1
N#Cc1cccc(NC(=O)c2cc(C3CCCCN3S(=O)(=O)c3ccccc3)on2)c1 (centres undefined) | 1 | . | 11 | .
SMILES | FBA Mtb inh | Rv3671c protease | GDH-TPI inh | UGM FP inh
O=C(/C=C/c1ccccc1)c1ccc2c(c1)OCO2 | -5 | 3 | 40* | 0
O=S(=O)(/N=C(/Nc1ccccc1)c1ccccc1O)c1ccccc1 | 2 | 1 | 3 | 0
Cc1cc([N+](=O)[O-])nn1Cc1ccc(C(=O)N/N=C/c2ccc(F)cc2)cc1 | 1 | 1 | -5 | 0
Cc1ccc(Cl)cc1NC(=O)CN1CCN(S(=O)(=O)N2CCC(C)CC2)CC1 | 1 | 3 | -2 | 1
C=CCNC(=S)Nc1ccc2cn[nH]c2c1 | 2 | -18 | 6 | 0
COc1ccc(NC(=O)c2sc3nc(-c4cccnc4)ccc3c2N)cc1 | -1 | 6 | 39* | 2
CCOC(=O)c1ccc(N2C(=O)C(O)=C(C(C)=O)C2c2ccc([N+](=O)[O-])cc2)cc1 (centres undefined) | -3 | 8 | 32* | 1
CC(C)CC1NC(=O)N(CC(=O)Nc2cc(S(=O)(=O)N3CCOCC3)ccc2Cl)C1=O (centres undefined) | 5 | 3 | 6 | 4
CCC(=O)N(Cc1ccc(S(N)(=O)=O)cc1)C1CC(=O)N(c2ccccc2)C1=O (centres undefined) | -4 | -4 | -3 | 1
COC(=O)Cc1c(C)c2ccc(OC(=O)c3ccco3)cc2oc1=O | + | 0 | 17 | -1
